The target of one assay is TSEN34. Kind of assay: pooled miR-30 sensor sort-seq; sequence = guide strand. The note with it: shRNA.
Sequence TTCTGCTTCTTAGCAGCCTGGC displayed a sensor-assay potency score (higher = more potent) of -0.77.

AATCTTCTCCAGGAGCTCCTGA: the sensor-assay potency score (higher = more potent) was -1.01.

For the sequence TCTCTGTAGATACTGTAGCGCA, the sensor-assay potency score (higher = more potent) is -0.97.

TAGACTGGACACGCCAGTCCAG returned a sensor-assay potency score (higher = more potent) of -1.11.

TACTGTAGCGCAGCTCGTGGGC came in with a sensor-assay potency score (higher = more potent) of -0.594.

TTTCTGCTTCTTAGCAGCCTGG: the sensor-assay potency score (higher = more potent) was -1.47.

In the case of TCTTTAGACTGGACACGCCAGT, the sensor-assay potency score (higher = more potent) is -1.04.

On to TCGGGCATCAGCAGCAGCGGGA, for which the sensor-assay potency score (higher = more potent) is -1.31.

TCTGTAGATACTGTAGCGCAGC gave a sensor-assay potency score (higher = more potent) of -0.735.

A further assay concerns the target TSPAN3. The assay is described as above. The note with it: shRNA.
Consider TTTCTTTGAACCAATCTGTATT, for which the sensor-assay potency score (higher = more potent) was -1.05.

Consider TTCTGTGACAAAAACCAAGAGC, for which the sensor-assay potency score (higher = more potent) was -0.255.

AATTCCACAACAATGCAGCTGT gave a sensor-assay potency score (higher = more potent) of 0.00279.

Sequence TAAGCAGGATCTCTACTCCTTC yielded a sensor-assay potency score (higher = more potent) of -0.519.

As to TTGCTCTGTAAACATATCCCAA, the sensor-assay potency score (higher = more potent) was -1.02.

TACACTTTCTGAATGCTGCGAT returned a sensor-assay potency score (higher = more potent) of 1.02.

TTATACACTTTCTGAATGCTGC had a sensor-assay potency score (higher = more potent) of -0.18.

TTTCTTGTAGCTTCTTCACTAC yielded a sensor-assay potency score (higher = more potent) of -0.264.

TTGCTGGCAGTCTCTCTGCAGC had a sensor-assay potency score (higher = more potent) of -1.25.

Consider TAGGTCTTATACACTTTCTGAA, for which the sensor-assay potency score (higher = more potent) was -0.69.

As to AACCACTACAACAACTTCTGTG, the sensor-assay potency score (higher = more potent) came out at 0.151.

The target in a further assay is TSPAN8. Described as above. The note with it: shRNA.
Turning to TTGCTTGAGAGTCATTGCTTAC, the sensor-assay potency score (higher = more potent) was -1.33.

Take AACAACAGAAGCATGCAGCGAC: the sensor-assay potency score (higher = more potent) was -0.179.

The sequence TTGAGAGTCATTGCTTACTCGT came in with a sensor-assay potency score (higher = more potent) of -0.804.

Regarding TTGTTTTCCATTATAGCTTTGG, the sensor-assay potency score (higher = more potent) was -0.474.

The sequence TATAGCACCGCAGCATCCCAGG displayed a sensor-assay potency score (higher = more potent) of -1.12.

In the case of TTAGATTTGAAAACAGCTCCTA, the sensor-assay potency score (higher = more potent) amounted to 0.475.

Take TTTGAAAACAGCTCCTAGGATA: the sensor-assay potency score (higher = more potent) is -0.99.

The sequence TAGGATACCTGTCGCCACCTGC gave a sensor-assay potency score (higher = more potent) of -0.685.

On to TAGATTTGAAAACAGCTCCTAG, for which the sensor-assay potency score (higher = more potent) is -0.482.

TATGAAAAACAACAGAAGCATG came in with a sensor-assay potency score (higher = more potent) of -1.79.

The sequence TATGTCTAGAAGATATCTGTGG returned a sensor-assay potency score (higher = more potent) of -0.374.

In a further assay the target is TSPY2. The assay is described as above. The following applies: shRNA.
On to TCTTGCAGAGATGAACACGATG, for which the sensor-assay potency score (higher = more potent) is -0.976.

Consider ATGAACACGATGCTTCTCTTCT, for which the sensor-assay potency score (higher = more potent) is -0.856.

The sequence TCCTGCACAGCCTCCATCCTGA returned a sensor-assay potency score (higher = more potent) of -1.01.

A further assay concerns the target TSPYL2. Described as above. The following applies: shRNA.
Consider ATGTCTGAGATCCTGTACCTGC, for which the sensor-assay potency score (higher = more potent) was -1.08.

Sequence TTGTGGTCAGGATTCTCGCTGT had a sensor-assay potency score (higher = more potent) of -0.451.

TCTCTGTCGTCATCATCGCTGC: the sensor-assay potency score (higher = more potent) is -0.7.

Take TTGATCAAAATTGAAATTCTGG: the sensor-assay potency score (higher = more potent) is 0.568.

Sequence TCAATGTCTGAGATCTCGCTGA registered a sensor-assay potency score (higher = more potent) of 0.0217.

As to TCATTGTCACTGTCGCTGCTGT, the sensor-assay potency score (higher = more potent) is -0.335.

The record behind these values is the OligoGym collection.
Note: reference of the scale not given here.
